Compounds with a hit are over-represented: about 7.3% of the library has one in this group of screens.
Tau fibril ThT: blocks human tau fibril formation measured by thioflavin T; recombinant tau K18 P301L, heparin-induced fibrillization, ThT fluorescence; hit rate 2.1% among 270,000; P10636; Potency, µM (highest dose often 57.4 µM), for the others: at the top dose activity, negative = inhibition, hits mostly inhibitors; also: nearly all actives have a fitted effect of over 55% in size
Target sequence (P10636 561-689 P618L limits assumed): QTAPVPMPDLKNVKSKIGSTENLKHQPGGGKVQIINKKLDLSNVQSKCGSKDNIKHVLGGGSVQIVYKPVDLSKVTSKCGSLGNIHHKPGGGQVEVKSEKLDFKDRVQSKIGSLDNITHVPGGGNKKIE
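ThT emission at 510 nm, taken 1 hr after adding 30 uM dye, quantifies aggregates formed when 20 uM heparin acts on human tau K18 P301L for 6 hr at 37 C.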
VP16 counter: Gal4-VP16 reporter inhibition counter-screen | Potency, µM (series often up to 53.6 µM), inactives show at the highest dose activity, negative = inhibition, hits mostly inhibitors | Drosophila S2 Gal4-VP16 UAS-luciferase, luminescence, 20 h | hit rate 3.5% among 310,000 | AID 2546;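 also: Gal4-VP16 expression switched on by copper sulfate through the metallothionein promoter; nearly all actives have a fitted effect of over 50% in size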
Tau FP inhib: tau fibrillization inhibition (FP) | K18 P301L tau heparin fibrillization, Alexa594 FP, 6 h | Potency, µM (top dose mostly 57.7 µM), without a hit: at the top dose activity, negative = inhibition, actives largely listed as inhibitors | hit rate 0.39% among 280,000; also: nearly all actives have a fitted effect of over 55% in size
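K18 P301L tau (15 uM unlabeled/0.24 uM Alexa 594-labeled, final) + compound + heparin 20 uM final; 100 mM NaOAc pH 7; 6 hr 37 C; ThT 30 uM final added, 1 hr RT; FP ex 555/em 632 nm.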
Tau fluor cs: counter-screen for tau fibril formation inhibitors | tau K18 P301L Alexa594 fluorescence, heparin fibrillization | hit rate 0.93% among 280,000 | AID 1463 | Potency, µM (titrated, usually from 57.7 µM), without a hit: at the top dose activity change, negative = decrease; also: nearly all actives have a fitted effect of over 55% in size
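Human tau K18 P301L (15 uM unlabeled, 0.24 uM Alexa 594-labeled) in 100 mM sodium acetate pH 7 with 20 uM heparin, 6 hr at 37 C. ThT 30 uM added, 1 hr ambient; Alexa 594 FP and total fluorescence read at 555/632 nm.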
RORgamma inh: ROR gamma (mouse) transcription inhibition. Drosophila S2 Gal4-RORgamma UAS-luciferase reporter, 20 h. hit rate 5.4% among 310,000. Potency, µM (titrated, usually from 53.6 µM), inactives show at the highest dose activity change, negative = inhibition, most hits filed as inhibitors. P51450; also: nearly all actives have a fitted effect of over 60% in size
Target sequence (P51450 whole entry, looked up, the tested form may be a part): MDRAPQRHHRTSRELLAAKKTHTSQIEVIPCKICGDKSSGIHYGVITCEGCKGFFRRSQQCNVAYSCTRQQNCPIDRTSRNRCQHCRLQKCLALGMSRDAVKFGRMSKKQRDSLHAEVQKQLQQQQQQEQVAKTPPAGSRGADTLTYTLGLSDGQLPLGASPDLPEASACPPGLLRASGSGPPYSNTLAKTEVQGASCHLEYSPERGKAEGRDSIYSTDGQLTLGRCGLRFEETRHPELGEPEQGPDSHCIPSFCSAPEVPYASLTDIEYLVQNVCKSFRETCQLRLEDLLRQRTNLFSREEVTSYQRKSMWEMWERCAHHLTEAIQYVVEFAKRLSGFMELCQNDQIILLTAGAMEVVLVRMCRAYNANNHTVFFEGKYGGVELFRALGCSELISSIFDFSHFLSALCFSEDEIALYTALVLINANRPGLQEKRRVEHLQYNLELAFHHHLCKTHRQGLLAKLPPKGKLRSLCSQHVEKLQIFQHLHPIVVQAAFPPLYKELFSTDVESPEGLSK
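A Gal4/UAS one-hybrid system in insect cells: metallothionein-promoter Gal4–ROR gamma fusion plus Photinus luciferase reporter. Copper sulfate 700 uM final, 20 hr ambient incubation, luminescent detection after 10 min with reagent.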
An asterisk follows results filed as active; ? = inconclusive; . = no result given; [ ] = dose if it differs, or a comment. Calls follow the shape of the dose curve; as a rule, active = well fitted curve in the direction sought with a large enough effect; inconclusive = small, poorly fitted or top-dose-only effect, or another doubt; inactive = no such curve, though single readings can be large; an effect the other way counts as inactive or inconclusive. % is scaled to controls: 0 for no effect and ±100 for the full control effect; potency is read from the fitted curve at half-maximal effect.

SMILES | Tau fibril ThT | VP16 counter | Tau FP inhib | Tau fluor cs | RORgamma inh
COc1ccc(/C=C/C(=O)Nc2ccc3nc4c(c(Nc5ccc(OC)c(OC)c5)c3c2)CCCC4)cc1 | 25.1µM* | . | -4.5% | 15.8µM*[quencher] | .
CC[C@@H](C)C(N)C(=O)O (some centres not stated) | . | 3.1% | . | . | -13.4%
Cc1ccc(C(=O)NCc2ccc(F)cc2)cc1NC(=O)c1nsc2ccccc12 | ? | . | -8.6% | ? | .
Cn1c(-c2c(N)n(CCCc3ccccc3)c3nc4ccccc4nc23)nc2ccccc21 | 4.1% | 2.82µM* | 4.4% | 3.0% | 0.794µM*
CCOc1ccc(-n2cc(-c3ccc(OC)c(OC)c3)[nH]c2=S)cc1 | ? | ? | 5.8% | -17.0% | 1.26µM*
CCOc1ccc2nc(SC3CC(=O)N(c4cccc(OC)c4)C3=O)sc2c1 (configuration not stated) | ? | 3.98µM* | 11.4% | -21.2% | 14.1µM*
COc1cc(/C=C(/C(=O)c2cccs2)c2nc3ccccc3[nH]2)cc(OC)c1O | 14.1µM* | ? | -2.2% | ? | ?
Cc1cccc(NC(=O)c2ccc(S(=O)(=O)NCc3cccnc3)cc2)c1 | . | 6.4% | . | . | 24.9%
COc1cccc(C2=NNC(=NCc3ccccc3)SC2)c1 | ? | 5.4% | 7.4% | -21.0% | 8.91µM*
Cc1cc[n+](-c2ccccc2)c2ccccc12 | ? | 11.2µM* | -2.1% | -11.4% | 28.5%
S=c1[nH]cc(-c2ccccc2)[nH]1 | -1.6% | -4.0% | 1.1% | 1.3% | 0.0%
CC(C)(C)c1ccc2c(c1)OC(C(=O)N/N=C\c1ccc[nH]1)CO2 (configuration not stated) | . | 5.01µM* | . | . | 7.94µM*
Cc1csc2ncnc(N3CCN(S(=O)(=O)c4cccc(C(F)(F)F)c4)CC3)c12 | . | 10µM* | . | . | ?
Cc1ccc(C(=O)Nc2cccnc2Cl)cc1Cl | . | 17.4% | . | . | 10.3%[1.91 µM]
CC1CCc2nc(NC(=O)c3ccco3)sc2C1 (configuration not stated) | -16.5% | 3.98µM* | -0.2% | -2.4% | 2.51µM*
Cc1ccccc1C(=O)N/N=C/c1ccc([N+](=O)[O-])s1 | ? | 2µM* | -2.0% | -16.6% | 1.78µM*
CC1(C)O[C@@H]2[C@@H](O1)C(c1ccccc1)(c1ccccc1)OP(=O)(O)OC2(c1ccccc1)c1ccccc1 | -12.1% | 2.2% | 0.7% | -1.2% | 1.0%
COc1ccc(C2/C=C\CN(C(=O)C3CC3)C(Cc3ccccc3)C(=O)N2Cc2ccc(F)cc2)cc1 (configuration not stated) | . | ? | . | . | 10µM*
O=[N+]([O-])c1cccc(-c2ccc(C(=S)N3CCN(c4ccccc4)CC3)o2)c1 | 20µM* | 13.9% | ? | ? | 20.9%
Cc1ccc(SCc2[nH]nc3c2C(c2ccc(C)o2)C(C#N)=C(N)O3)cc1 (configuration not stated) | 14.1µM* | -6.5% | ? | ? | 12.2%
CCOC(=O)c1cnc(SSc2ncc(C(=O)OCC)c(N)n2)nc1N | . | 11.2µM* | . | . | 10µM*
CCCN(C(=O)Cn1nc(Cc2ccncc2)c2ccccc2c1=O)c1ccccc1C | -12.2% | . | 0.4% | -10.1% | .
O=S(=O)(Nc1nc2c(s1)CCCC2)c1ccc2ccccc2c1 | -10.4% | 0.0% | -2.9% | -25.6% | 32.6%
COc1ccc(S(=O)(=O)N2CCC(C(=O)NC3CCCC3)CC2)cc1C | . | -6.0% | . | . | 19.5%
CCOc1ccc(-n2c(O)c(/C=N/NC(=O)C3COc4ccccc4O3)c3ccccc3c2=O)cc1 (configuration not stated) | ? | 4.47µM* | -4.8% | ? | 3.16µM*
SMILES | Tau fibril ThT | VP16 counter | Tau FP inhib | Tau fluor cs | RORgamma inh
O=C(NCc1ccc(F)cc1)c1cc2c(=O)n3ccccc3nc2s1 | -8.6% | . | -12.7% | -8.7% | .
CC(=O)NCCNc1nc(-c2ccccc2C)nc2ccccc12 | . | 2.5% | . | . | 10.5%
CCC1(C)Cc2ccccc2-c2nc(NCCO)[nH]c(=O)c21 (configuration not stated) | -17.4% | -8.7% | -11.2% | -25.2% | -22.5%
C(=C\c1ccccc1)/C=N/Nc1nc2ccccc2s1 | ? | ? | -5.6% | 10µM*[quencher] | 7.94µM*
CCCn1c(O)c(CN2CCCCC2)c(C)c(C#N)c1=O | ? | -0.6% | ? | -19.2% | -0.7%
COC(=O)c1ccccc1-c1ccc(C(c2c(C)[nH][nH]c2=O)c2c(C)[nH][nH]c2=O)o1 | -2.8% | -6.3% | -5.1% | -11.7% | 37.3%
Cc1ccc(C(=O)NC2(O)C(=O)c3ccccc3C2=O)cc1C | . | -6.2% | 3.98µM* | -10.6% | 14.2%
Cn1c(CCc2ccccc2)n[nH]c1=S | 1.3% | -2.9% | -4.1% | 2.6% | 12.6µM*
C/C(O)=C(/C#N)c1nc2ccccc2[nH]1 | -7.9% | ? | -0.4% | -4.9% | 7.94µM*
O=C(O)CCc1c(C(=O)O)[nH]c2cc(Cl)cc(Cl)c12 | . | -8.0% | . | . | 11.9%
O=C(/C=C/c1ccc(Cl)cc1)NC(=S)Nc1ccc(NC(=O)c2ccco2)cc1 | ? | 7.08µM* | ? | -3.7% | 4.47µM*
CCOc1ccc(/C=C2\SC(=S)N(CCC(=O)Nc3ccccc3C(=O)O)C2=O)cc1 | . | -9.7% | . | . | 16.9%
CCCOc1ccc(-c2nnc(-c3cccs3)o2)cc1 | -7.0% | ? | 1.0% | -3.3% | 5.01µM*
COc1ccc(N2CCN(C(CNC(=O)C(=O)NCc3ccc(C)cc3)c3cccnc3)CC2)cc1 (configuration not stated) | -10.4% | . | 1.1% | -11.2% | .
COc1cc([N+](=O)[O-])ccc1NC(=O)Nc1ccc(C(=O)N2CCCC2)cc1 | . | -10.1% | . | . | -1.3%
O=[N+]([O-])c1ccc(N/N=C/c2ccccc2)c(F)c1 | 7.08µM* | 19.9% | 15.4% | ? | ?
Cc1ccc(N2C(=O)/C(=C/c3ccco3)SC2=S)cc1 | ? | 3.9% | -12.9% | -26.1% | 21.4%
CCC1(CC)Cc2ccccc2-c2nc(NN)[nH]c(=O)c21 | -19.1% | 15.8µM* | -3.6% | -27.1% | 10µM*
CCOc1ccc(-c2cc3c(=O)n(CC(=O)Nc4cc(F)ccc4C)ccn3n2)cc1 | -4.2% | . | -7.3% | -3.5% | .
CN(C)c1ccc(C(=C2C=CC(=[N+](C)C)C=C2)c2c(O)c(S(=O)(=O)[O-])cc3cc(S(=O)(=O)O)ccc23)cc1 | . | 8.91µM* | . | . | 8.91µM*
COCCCNC(=O)c1ccc(-n2c(-c3ccccc3)cc3c2CCCC3)cc1 | -10.5% | . | ? | -24.5% | .
Cc1cc(/C([O-])=C(/C(=S)Nc2ccc(F)cc2)[n+]2ccccc2)c(C)n1-c1ccc(F)cc1 | 28.2µM* | -0.3% | -10.7% | ? | ?
O=C1NC(=S)S/C1=C\C=C\c1ccc([N+](=O)[O-])o1 | . | 4.47µM* | -48.0% | -36.1% | 5.62µM*
Cc1cc(S(=O)(=O)NCc2ccncc2)c(C)cc1Br | . | 10µM* | . | . | -24.9%

Screens as filed in PubChem BioAssay.
